Assay outcomes from PubChem BioAssay.
Pol eta inh-1 = qHTS for Inhibitors of Polymerase Eta; Potency, µM (doses to about 114 µM), hits mostly inhibitors; DNA polymerase eta (Homo sapiens), Q9Y253; 1.2% of 390,000 active; recombinant Pol eta, fluorescent DNA replication assay
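Pol eta at 10 nM preincubated with compounds 15 min at room temperature; reaction started with fluorescent substrate (50 nM final) and read kinetically at 0 and 10 min.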
POLB inh = qHTS Assay for Inhibitors of DNA Polymerase Beta; P06746; 1.3% of 340,000 active; Pol beta primer extension/strand displacement, fluorescence kinetic; Potency, µM (doses to about 114 µM), usual class: inhibitors
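Curves were derived by four-parameter Hill fits of normalized qHTS data. The kinetic fluorescent primer-extension read was taken at 0 and 10 min after 50 nM substrate, following a 15 min room-temperature preincubation of 10 nM enzyme with compounds.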
Pol iota inh = qHTS for Inhibitors of Polymerase Iota. DNA polymerase iota (Homo sapiens), Q9UNA4. Pol iota fluorescent replication assay, 10 min. Potency, µM (titrated, usually from 115 µM), most hits filed as inhibitors. 1% of 390,000 active
Target sequence (Q9UNA4 whole entry, looked up): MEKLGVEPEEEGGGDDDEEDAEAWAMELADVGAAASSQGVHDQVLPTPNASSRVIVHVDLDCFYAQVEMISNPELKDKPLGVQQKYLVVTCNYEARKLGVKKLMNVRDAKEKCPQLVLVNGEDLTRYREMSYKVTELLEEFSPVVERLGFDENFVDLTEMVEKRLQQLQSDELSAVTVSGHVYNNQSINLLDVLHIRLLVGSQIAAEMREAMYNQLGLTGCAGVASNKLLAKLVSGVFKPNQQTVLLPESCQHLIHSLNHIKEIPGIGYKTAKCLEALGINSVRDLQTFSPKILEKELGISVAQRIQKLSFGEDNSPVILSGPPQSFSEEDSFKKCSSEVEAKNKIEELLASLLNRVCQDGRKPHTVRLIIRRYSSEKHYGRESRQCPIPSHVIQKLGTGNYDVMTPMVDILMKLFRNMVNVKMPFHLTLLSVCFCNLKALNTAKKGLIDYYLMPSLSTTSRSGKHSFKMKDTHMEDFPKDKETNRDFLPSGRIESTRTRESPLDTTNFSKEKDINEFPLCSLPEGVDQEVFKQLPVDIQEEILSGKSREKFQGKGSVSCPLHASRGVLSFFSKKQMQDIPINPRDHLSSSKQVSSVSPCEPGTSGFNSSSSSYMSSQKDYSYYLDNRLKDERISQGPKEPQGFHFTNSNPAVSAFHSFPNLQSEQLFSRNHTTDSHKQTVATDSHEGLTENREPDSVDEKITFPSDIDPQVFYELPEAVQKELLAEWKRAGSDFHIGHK
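Fluorescent replication assay read twice, at 0 min and 10 min after adding 50 nM (final) substrate. Enzyme (10 nM) and compounds were first incubated 15 min at room temperature; enzyme-free buffer wells were negative controls.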
PI5P4K alpha inh = qHTS for Inhibitors of phosphatidylinositol 5-phosphate 4-kinase (PI5P4K) | 1.2% of 330,000 active | Phosphatidylinositol 5-phosphate 4-kinase type-2 alpha (Homo sapiens), P48426 | PI5P4Kalpha enzyme, ADP-Glo luminescence, 60 min; hits give low values | max response, %; active means max response of -50% or lower; inconclusive means between -30% and -50%; inactive means -30% or higher; further: value at the top dose of about 77 µM
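Compounds were pin-transferred onto PI5P4Kalpha and substrate in HEPES pH 7.4 buffer with EGTA, CHAPS and 5% DMSO. ATP (5 microM final) started the reaction, which ran 60 minutes at room temperature before ADP-Glo detection.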
FEN1 inh = qHTS Assay for the Inhibitors of Human Flap endonuclease 1 (FEN1); P39748; Recombinant FEN1 flap cleavage, fluorescence, 15 min; Potency, µM (doses to about 114 µM), hits mostly inhibitors; 0.35% of 390,000 active; further: nearly all actives have a fitted effect of over 65% in size
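Nuclease activity of 10 nM FEN1 was measured after 15 min of room-temperature exposure to titrated compounds, by adding 50 nM flap substrate and reading plates at 0 and 15 min.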
Pol kappa inh-1 = qHTS for Inhibitors of Polymerase Kappa; AID 588579, 2011; Potency, µM (series often up to 107 µM), usual class: inhibitors; DNA polymerase kappa (Homo sapiens), Q9UBT6; 0.53% of 400,000 active; purified Pol kappa, fluorescent DNA synthesis assay, 10 min
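50 nM final substrate added after 15 min RT preincubation of 10 nM Pol kappa with compound; fluorescence read at 0 and 10 min.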
PGK validate = qHTS for inhibitors of Phosphogylcerate Kinase: Hit Validation Screen | shares compounds with Pol kappa inh-1 | TbPGK coupled GAPDH assay, Kinase-Glo luminescence | Potency, µM (titrated, usually from 57.5 µM), most hits filed as inhibitors | 79% of 500 active | AID 686980, 2013; further: nearly all actives have a fitted effect of over 65% in size
POLI cherry-pick = qHTS for Inhibitors of Polymerase Iota: Confirmatory Assay for Cherry-picked Compounds; shares compounds with Pol kappa inh-1; Pol iota primer extension, TAMRA/BHQ fluorescence; 77% of 1,500 active; Potency, µM, usual class: inhibitors
GALK confirm = Confirmation Assay for Inhibitors of Human Galactokinase (GALK); Potency, µM (doses to about 115 µM), actives largely listed as inhibitors; shares compounds with Pol eta inh-1; purified GALK, Kinase-Glo ATP depletion luminescence; 70% of 150 active
Redox cycling = Confirmatory Assay for Inhibitors of Human Galactokinase (GALK): Phenol-HRP redox assay counterscreen; Phenol red-HRP H2O2 redox cycling, absorbance 600 nm; AID 2035, 2009; Potency, µM (titrated, usually from 115 µM), actives largely listed as inhibitors; shares compounds with Pol eta inh-1; 40% of 150 active
HEK293 viability = Secondary Assay for Inhibitors of Human Galactokinase (GALK): HEK-293 Cell Viability Assay; 10% of 170 active; Potency, µM (doses to about 46.1 µM), most hits filed as inhibitors; HEK-293 viability, ATP luminescence (CellTiter-Glo), 24/48 h; shares compounds with Pol eta inh-1; AID 2547, 2010
Pol kappa inh-2 = qHTS for Inhibitors of Polymerase Kappa: Confirmatory Assay for Cherry-picked Compounds. purified Pol-kappa, fluorescent strand-displacement substrate. 76% of 920 active. shares compounds with Pol eta inh-1. AID 720501, 2013. Potency, µM, usual class: inhibitors
Pol eta inh-2 = qHTS for Inhibitors of Polymerase Eta: Confirmatory Assay for Cherry-picked Compounds; shares compounds with Pol eta inh-1; Pol eta primer extension, TAMRA/BHQ fluorescence, 10 min; Potency, µM, usual class: inhibitors; 64% of 2,600 active; AID 720502, 2013
Each line names hits and unclear results; the compound was inactive in the other large screens (follow-up assays come after a bar, where shown); ! = repeats disagree. Rows were chosen to be rich in hits. Some 2.8% of all compounds tested hit in one or more screens of this group. Unless noted, the call rests on the fitted dose curve; in most records, active means well fitted curve in the direction sought with a large enough effect; inconclusive means small, poorly fitted or top-dose-only effect, or another doubt; inactive means no such curve, though single readings can be large; an effect the other way counts as inactive or inconclusive.

Cc1ccccc1N=C1NC(=O)/C(=C/c2cccn2-c2cccc(C(=O)O)c2)S1	Pol eta inh-1 18µM, POLB inh 10µM, Pol iota inh 20µM, PI5P4K alpha inh -87, Pol kappa inh-1 79µM | POLI cherry-pick 42 | Pol kappa inh-2 27 | Pol eta inh-2 27
CCN(CCc1ccccc1)c1ccc2c(c1)C1CC2CCN1Cc1ccccc1 (stereo unspecified)	none (no result: POLB inh, Pol iota inh, FEN1 inh, Pol kappa inh-1)
Cc1ccc(C2N=C(Nc3nc4ccccc4o3)NC3=C2C(=O)CC(C)(C)C3)cc1 (stereo unspecified)	none (no result: Pol eta inh-1, POLB inh, PI5P4K alpha inh) | HEK293 viability inactive
COc1ccc(N2Cc3cccc(C(=O)Nc4ccc(C(C)C)cc4)c3C2=O)cc1	POLB inh 11µM, Pol iota inh 56µM, Pol kappa inh-1 inconclusive (no result: Pol eta inh-1, PI5P4K alpha inh) | POLI cherry-pick inconclusive | Pol kappa inh-2 30 | Pol eta inh-2 inconclusive
Cc1ccc2nc(/C(C#N)=C/c3cccc(Br)c3)[nH]c2c1	Pol eta inh-1 56µM, POLB inh 22µM, Pol iota inh inconclusive (no result: PI5P4K alpha inh) | POLI cherry-pick 42 | Pol kappa inh-2 17 | Pol eta inh-2 60
O=C(N/N=C/c1cccn1-c1cccc(C(=O)O)c1)Nc1ccccc1	Pol eta inh-1 7.94µM, POLB inh 28.2µM, Pol iota inh inconclusive, Pol kappa inh-1 79.4µM | POLI cherry-pick 75.2 | Pol eta inh-2 60.1
CC1(C)C=C2C(=NN(c3ccccc3)C(N)=C2C#N)CO1	Pol eta inh-1 18µM, Pol iota inh 14µM | POLI cherry-pick inconclusive | GALK confirm 27µM | Redox cycling 12µM | HEK293 viability inactive
CC(C)c1cccc(-c2ccc3c(c2)S(=O)(=O)c2cccc(C(=O)O)c2C3=O)c1	none (no result: POLB inh)
N#Cc1cn(N2CCCCC2)c(=O)[nH]c1=O	none
CN1C(=O)/C(=C/c2ccc(C(=O)Nc3ccc(O)cc3C(=O)O)cc2)SC1=S	Pol eta inh-1 22µM, POLB inh inconclusive, Pol iota inh inconclusive, PI5P4K alpha inh inconclusive, FEN1 inh inconclusive | POLI cherry-pick 75 | Pol eta inh-2 43
CCc1oc(C(=O)O)cc1CN(CC)CC	none (no result: PI5P4K alpha inh)
CCN(c1ncnc2c1c(-c1ccccc1)cn2-c1ccccc1)C1CCCCC1	Pol iota inh inconclusive (no result: PI5P4K alpha inh)
C/C(=N\NC(=O)c1cc(-c2cccc([N+](=O)[O-])c2)n[nH]1)c1ccccc1O	Pol eta inh-1 8.9µM, POLB inh 11µM, FEN1 inh inconclusive | POLI cherry-pick 47 | Pol kappa inh-2 84
O=C1NN(c2ccccc2)C(=O)/C1=C/c1ccc(Sc2cccc3ccccc23)o1	Pol eta inh-1 28.2µM, POLB inh 20µM, Pol iota inh 11.2µM, PI5P4K alpha inh inconclusive, FEN1 inh inconclusive, Pol kappa inh-1 inconclusive | POLI cherry-pick 75.2 | Pol eta inh-2 30.1
O=C(CSc1nc2ccccc2c(=O)[nH]1)c1ccc(O)c(O)c1	Pol eta inh-1 2.5µM, POLB inh 20µM, Pol iota inh 13µM, PI5P4K alpha inh -56, FEN1 inh inconclusive, Pol kappa inh-1 20µM | PGK validate inconclusive | POLI cherry-pick inconclusive | Pol kappa inh-2 19 | Pol eta inh-2 30
Cc1ccc2nc(/C(C#N)=C\c3ccc(N4CCCCC4)c([N+](=O)[O-])c3)[nH]c2c1	POLB inh 25µM, Pol iota inh inconclusive (no result: PI5P4K alpha inh) | POLI cherry-pick 38 | Pol kappa inh-2 47 | Pol eta inh-2 60
COc1ccc(CN2C(=O)C(CC(=O)NCc3cccs3)CC(C(=O)N(C)C)=C2C)cc1 (stereo unspecified)	none (no result: POLB inh, Pol iota inh, FEN1 inh, Pol kappa inh-1)
CC1(C)CC(=O)C2=C(C1)NC(Nc1nc3ccccc3o1)=NC2c1cccc(F)c1 (stereo unspecified)	none (no result: Pol eta inh-1, POLB inh, PI5P4K alpha inh) | HEK293 viability inactive
O=C(N=Nc1c(O)[nH]c2ccccc12)c1cc(-c2cccs2)[nH]n1	Pol eta inh-1 56.2µM, POLB inh inconclusive, Pol iota inh inconclusive, FEN1 inh inconclusive | POLI cherry-pick 67 | Pol kappa inh-2 inconclusive
Cc1ccc(C(=O)NCc2ccccn2)cc1NC1=NC2CS(=O)(=O)CC2S1 (stereo unspecified)	none
CN(Cc1ccccc1)C(=O)NC1CCCCC1	none (no result: PI5P4K alpha inh)
CC1=C(C(=O)Nc2ccccc2C)C(c2ccc[nH]2)n2ncnc2N1 (stereo unspecified)	Pol eta inh-1 8.9µM, POLB inh 40µM, Pol iota inh 22µM, FEN1 inh inconclusive, Pol kappa inh-1 32µM (no result: PI5P4K alpha inh) | POLI cherry-pick 21 | Pol eta inh-2 30
O=C1C=CC2=C3c4cc(O)c(O)cc4CC3(O)COC2=C1O (stereo unspecified)	Pol eta inh-1 0.79µM, Pol iota inh 1.3µM, PI5P4K alpha inh -90, FEN1 inh 3.5µM, Pol kappa inh-1 1.1µM (no result: POLB inh) | PGK validate 0.58µM | GALK confirm 21µM | Redox cycling inactive | HEK293 viability inactive
